The nature of assay [1]: qHTS assay to identify small molecule antagonists of the thyroid receptor (TR) signaling pathway (AID 743065). Also: nearly all actives have a fitted effect of over 55% in size. Also: potency is read from the fitted curve at half-maximal effect. In outline: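 GH3.TRE-Luc rat pituitary cells carrying two TR response elements driving luciferase were plated for 4 h, given compound plus 1 nM T3 (final), and incubated 23.5 h at 37 C. ONE-Glo luminescence measured reporter inhibition; CellTiter-Fluor fluorescence tracked cytotoxicity.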
Background: In qHTS, concentration-response curves come from the screen itself.

The test system of assay [2] is thyroid hormone receptor (rat, GH3 cells). Kind of assay: qHTS assay to identify small molecule agonists of the thyroid receptor (TR) signaling pathway (AID 743066; calls by dose curve).
Assay [3] in a line: qHTS assay to identify small molecule antagonists of the estrogen receptor alpha (ER-alpha) signaling pathway - cell viability counter screen (AID 743074; calls by dose curve; also: nearly all actives have a fitted effect of over 45% in size).
Assay [4] can be described thus: qHTS assay to identify small molecule antagonists of the estrogen receptor alpha (ER-alpha) signaling pathway using the BG1 cell line - cell viability counter screen (AID 743081).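 Also: compound given together with 17beta-estradiol as the ER stimulus; nearly all actives have a fitted effect of over 45% in size.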
Assay [5] deals with Aromatase (Homo sapiens) (UniProt P11511). Kind of assay: qHTS assay to identify aromatase inhibitors (AID 743083). Also: nearly all actives have a fitted effect of over 55% in size.
Chain of Aromatase (Homo sapiens) (P11511 whole entry, looked up): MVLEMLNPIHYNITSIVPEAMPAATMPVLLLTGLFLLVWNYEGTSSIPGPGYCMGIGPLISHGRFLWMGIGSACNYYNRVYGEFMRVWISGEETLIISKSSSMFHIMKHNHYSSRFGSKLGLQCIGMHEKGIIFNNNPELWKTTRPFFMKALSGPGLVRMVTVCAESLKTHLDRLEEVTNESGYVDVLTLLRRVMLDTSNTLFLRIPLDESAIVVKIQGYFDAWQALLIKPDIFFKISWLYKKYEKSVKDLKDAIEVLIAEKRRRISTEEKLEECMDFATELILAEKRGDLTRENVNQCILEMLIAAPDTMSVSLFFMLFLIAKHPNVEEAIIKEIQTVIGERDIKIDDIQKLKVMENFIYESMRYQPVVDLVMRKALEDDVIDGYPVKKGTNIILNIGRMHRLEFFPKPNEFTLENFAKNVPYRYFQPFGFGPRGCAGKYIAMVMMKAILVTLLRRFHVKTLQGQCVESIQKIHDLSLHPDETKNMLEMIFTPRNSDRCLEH
A short description of assay [6]: qHTS assay to identify aromatase inhibitors - cell viability counter screen (AID 743084).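 Also: cells stimulated with testosterone during compound exposure; nearly all actives have a fitted effect of over 55% in size.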
The target of assay [7] is Aryl hydrocarbon receptor (Homo sapiens) (UniProt P35869). The assay is described as follows: qHTS assay to identify small molecule that activate the aryl hydrocarbon receptor (AhR) signaling pathway (AID 743085). Also: nearly all actives have a fitted effect of over 15% in size. Also: potency is read from the fitted curve at half-maximal effect.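 As to activation: HG2L7.5c1 human HepG2 liver cells with stably integrated DRE-driven firefly reporter.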 In outline: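 Measured in HG2L7.5c1 cells: CellTiter-Fluor signal (30 min incubation, 37C) for viability, then luciferase luminescence (30 min, room temperature). Compound contact time was 24 h at 37C, following a 5 h pre-incubation.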
Chain of Aryl hydrocarbon receptor (Homo sapiens) (P35869 whole entry, looked up): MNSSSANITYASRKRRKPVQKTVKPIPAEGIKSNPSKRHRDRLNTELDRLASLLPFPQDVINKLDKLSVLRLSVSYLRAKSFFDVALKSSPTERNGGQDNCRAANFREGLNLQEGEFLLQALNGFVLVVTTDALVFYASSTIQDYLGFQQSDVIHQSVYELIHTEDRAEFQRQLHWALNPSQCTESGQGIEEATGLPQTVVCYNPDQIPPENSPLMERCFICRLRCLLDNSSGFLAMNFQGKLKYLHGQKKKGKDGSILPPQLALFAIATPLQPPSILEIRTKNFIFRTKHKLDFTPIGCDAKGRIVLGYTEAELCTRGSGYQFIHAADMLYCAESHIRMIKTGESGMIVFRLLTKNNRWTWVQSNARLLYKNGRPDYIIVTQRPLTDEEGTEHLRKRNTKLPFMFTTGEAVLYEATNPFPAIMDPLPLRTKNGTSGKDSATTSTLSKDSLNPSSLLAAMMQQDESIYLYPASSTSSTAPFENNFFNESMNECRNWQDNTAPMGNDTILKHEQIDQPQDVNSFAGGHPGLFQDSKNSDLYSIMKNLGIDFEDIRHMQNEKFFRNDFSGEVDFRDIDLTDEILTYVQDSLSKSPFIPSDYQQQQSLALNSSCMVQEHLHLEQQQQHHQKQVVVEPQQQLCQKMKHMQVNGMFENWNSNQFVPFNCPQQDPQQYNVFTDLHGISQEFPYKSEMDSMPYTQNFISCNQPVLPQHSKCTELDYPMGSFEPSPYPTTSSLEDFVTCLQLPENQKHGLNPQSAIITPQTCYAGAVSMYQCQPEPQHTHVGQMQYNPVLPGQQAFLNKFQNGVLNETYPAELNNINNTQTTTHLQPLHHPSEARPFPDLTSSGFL

Assay [8] is described as follows: qHTS assay to identify small molecule that activate the aryl hydrocarbon receptor (AhR) signaling pathway - cell viability counter screen (AID 743086).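 Also: HepG2 liver cells carrying the AhR DRE luciferase reporter; nearly all actives have a fitted effect of over 45% in size.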 In outline: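 HepG2-AhR-luc (HG2L7.5c1) cells, 4000/well, were preincubated 5 h at 37C, exposed to compound in qHTS format for 24 hr at 37C, then given CellTiter-Fluor for 30 min; viability was read as fluorescence in the reporter wells.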

The target of assay [9] is Peroxisome proliferator-activated receptor gamma (Homo sapiens) (UniProt P37231). Kind of assay: qHTS assay to identify small molecule agonists of the peroxisome proliferator-activated receptor gamma (PPARg) signaling pathway (AID 743094; active = well fitted activation curve with a large enough effect in the signal ratio in the repeat runs, not every such curve was filed as active; the % refers to the signal ratio). In outline: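 Cells from the PPARg UAS-bla HEK293H line are plated and incubated 5 h at 37C. Compounds in DMSO are pinned in and left 17 h at 37C. LiveBLAzer B/G substrate is then added for 1 h at room temperature before fluorescence is measured.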
Chain of Peroxisome proliferator-activated receptor gamma (Homo sapiens) (P37231 whole entry, looked up): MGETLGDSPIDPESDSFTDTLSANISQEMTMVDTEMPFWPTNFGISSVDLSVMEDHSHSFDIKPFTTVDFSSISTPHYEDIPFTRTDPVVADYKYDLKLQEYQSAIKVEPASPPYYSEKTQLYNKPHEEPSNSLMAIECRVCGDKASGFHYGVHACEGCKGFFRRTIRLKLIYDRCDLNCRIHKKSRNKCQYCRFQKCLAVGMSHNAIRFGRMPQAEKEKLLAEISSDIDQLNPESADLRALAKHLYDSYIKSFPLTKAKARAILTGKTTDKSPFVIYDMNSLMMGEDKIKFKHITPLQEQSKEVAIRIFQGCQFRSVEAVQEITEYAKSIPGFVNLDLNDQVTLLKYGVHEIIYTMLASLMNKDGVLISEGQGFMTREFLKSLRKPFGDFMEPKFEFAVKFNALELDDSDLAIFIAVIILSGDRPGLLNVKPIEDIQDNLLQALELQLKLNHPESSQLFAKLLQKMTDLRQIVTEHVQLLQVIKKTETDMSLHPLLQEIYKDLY

Assay [10] is described as follows: qHTS assay to identify small molecule antagonists of the peroxisome proliferator-activated receptor gamma (PPARg) signaling pathway - cell viability counter screen (AID 743194). Also: nearly all actives have a fitted effect of over 55% in size. The following applies: Potency: co-treated with 50 nM rosiglitazone. In outline:
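PPARg-UAS-bla HEK293H cells were plated, rested 5 h at 37 C, then treated with compounds plus rosiglitazone (50 nM final) for 17 h at 37 C; viability was then read by CellTiter-Glo luminescence after 30 min at room temperature.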

Assay [11] can be described thus: qHTS assay for small molecule agonists of the antioxidant response element (ARE) signaling pathway (AID 743202; active = well fitted activation curve with a large enough effect in the signal ratio in the repeat runs, not every such curve was filed as active; the % refers to the signal ratio; also: potency is read from the fitted curve at half-maximal effect). In outline: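 Steps: seed ARE-bla HepG2 cells (2,000/well); incubate 5 h at 37 C; add compounds by pin tool; incubate 16 h at 37 C; add FRET substrate; read fluorescence after 2 h at RT.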
A short description of assay [12]: qHTS assay for small molecule activators of the heat shock response signaling pathway - cell viability counter screen (AID 743209). Also: nearly all actives have a fitted effect of over 50% in size. In outline:
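Cytotoxicity counter screen run in parallel with the HSE beta-lactamase reporter, using the same wells. HeLa HSE-bla cells received compound for 5 h at 37 C; ATP-based CellTiter-Glo luminescence was measured after 30 min at room temperature.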

Assay [13] in a line: qHTS assay for small molecule activators of the heat shock response signaling pathway (AID 743210; active = well fitted activation curve with a large enough effect in the signal ratio in the repeat runs, with a control signal flat, not every such curve was filed as active; the % refers to the signal ratio;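 also: HeLa cells with beta-lactamase reporter driven by heat shock elements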). In outline: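 Activation of heat shock element-controlled beta-lactamase expression is measured in HeLa cells by LiveBLAzer FRET fluorescence, with compound exposure lasting 5 h at 37 C and substrate loading 2.5 h at room temperature.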
The nature of assay [14]: qHTS assay to identify small molecule agonists of the peroxisome proliferator-activated receptor delta (PPARd) signaling pathway - cell viability counter screen (AID 743211). Also: nearly all actives have a fitted effect of over 55% in size. In outline:
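Following 5 h plating at 37 C and 5% CO2, PPARd UAS-bla HEK293H cells took up test compounds for 17 h. Viability was quantified by luminescence 30 min after CellTiter-Glo addition at room temperature.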

Assay [15] addresses Estrogen receptor (Homo sapiens) (UniProt P03372). Kind of assay: qHTS assay to identify small molecule agonists of the estrogen receptor alpha (ER-alpha) signaling pathway (AID 743075; calls by dose curve).
The target is the same in assay [16]. Kind of assay: qHTS assay to identify small molecule agonists of the estrogen receptor alpha (ER-alpha) signaling pathway using the BG1 cell line (AID 743079). Also: nearly all actives have a fitted effect of over 20% in size. The following applies: BG1Luc4E2 cells, ERE-luciferase agonist, 22 h; at 70.3 µM (top of the series).
Assay [17] in a line: qHTS assay to identify small molecule antagonists of the estrogen receptor alpha (ER-alpha) signaling pathway using the BG1 cell line (AID 743080; calls by dose curve;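 also: BG1 cells stimulated with 17beta-estradiol alongside compound; nearly all actives have a fitted effect of over 25% in size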). In outline: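 BG1Luc4E2, endogenous ER-alpha, 4xERE-luc; 5 d charcoal-stripped FBS, phenol red free; 24 h plating; cpd + 17beta-estradiol 21.5 h, 37 C/5% CO2; CellTiter-Fluor viability 30 min, then ONE-Glo luciferase 30 min RT.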

A short description of assay [18]: qHTS assay for small molecule agonists of the antioxidant response element (ARE) signaling pathway - cell viability counter screen (AID 743203; calls by dose curve; also: nearly all actives have a fitted effect of over 55% in size). In outline: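 Cytotoxicity was tested in parallel with the ARE reporter screen. ARE-bla HepG2 cells were exposed to compounds for 16 hrs, and viability was taken from CellTiter-Glo luminescence.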
Assay [19] has as its target Estrogen receptor (Homo sapiens) (UniProt P03372). Kind of assay: qHTS assay to identify small molecule antagonists of the estrogen receptor alpha (ER-alpha) signaling pathway (AID 743069; active = well fitted curve in the direction sought with a large enough effect in the signal ratio in the repeat runs, not every such curve was filed as active; the % refers to the signal ratio). In outline:
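Screening used a UAS-driven beta-lactamase reporter integrated into HEK293 cells expressing ER-alpha, stimulated with 17beta-estradiol alongside test compounds over 18 hr at 37C; signal came from LiveBLAzer B/G FRET fluorescence.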

Assay [20] addresses Peroxisome proliferator-activated receptor gamma (Homo sapiens) (UniProt P37231). Kind of assay: qHTS assay to identify small molecule antagonists of the peroxisome proliferator-activated receptor gamma (PPARg) signaling pathway (AID 743191; calls by dose curve; also: nearly all actives have a fitted effect of over 30% in size). In outline:
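GeneBLAzer PPARg UAS-bla HEK293H cells carrying a UAS-driven beta-lactamase reporter were plated at 3000 cells/well, preincubated 5 h at 37C, then given compound for 17 h at 37C; LiveBLAzer B/G FRET substrate was read after 1 h at room temperature.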

Potency, outcome and activation data for eight molecules are collected here from PubChem BioAssay (Tox21).

Records with an inconclusive call do not appear. A number with no mark means an inactive call. The source made the active and inactive calls. Unless noted, calls follow the shape of the dose curve; as a rule, active = well fitted curve in the direction sought with a large enough effect in the repeat runs; inconclusive = weak or mixed curves; inactive = no such curve, though single readings can be large; an effect the other way counts as inactive or inconclusive.
% is scaled to controls: 0 for no effect and ±100 for the full control effect.

Chain of Estrogen receptor (Homo sapiens) (P03372 whole entry, looked up): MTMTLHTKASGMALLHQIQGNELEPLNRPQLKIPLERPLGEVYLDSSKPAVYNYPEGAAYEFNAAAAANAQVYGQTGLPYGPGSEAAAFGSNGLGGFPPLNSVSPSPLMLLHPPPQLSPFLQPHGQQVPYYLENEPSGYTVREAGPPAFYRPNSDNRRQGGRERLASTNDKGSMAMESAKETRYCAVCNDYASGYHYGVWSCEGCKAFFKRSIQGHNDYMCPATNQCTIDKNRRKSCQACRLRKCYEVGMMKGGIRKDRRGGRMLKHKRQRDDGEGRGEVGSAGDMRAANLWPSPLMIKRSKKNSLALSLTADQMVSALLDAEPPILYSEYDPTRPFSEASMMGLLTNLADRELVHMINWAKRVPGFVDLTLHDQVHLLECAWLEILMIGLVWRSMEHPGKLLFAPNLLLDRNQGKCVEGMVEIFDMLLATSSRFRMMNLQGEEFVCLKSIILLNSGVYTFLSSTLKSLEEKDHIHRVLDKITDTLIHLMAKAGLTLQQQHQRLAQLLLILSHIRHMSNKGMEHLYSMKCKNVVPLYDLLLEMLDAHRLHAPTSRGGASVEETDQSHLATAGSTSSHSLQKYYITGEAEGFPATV

Turning to `ClCCOCOCCCl`, the Potency result in assay [1], in assay [2], in assay [4], in [5], in assay [6] and in [7] was “inactive” in each case. Moreover, the Potency entry in assay [10], in [11], in assay [12] and in assay [14] was “inactive” in each case. Besides, the molecule was called inactive in assay [3], in assay [8], in [9] and in [13].
For `O=C(Nc1ccccc1)c1ccccc1I`, the Potency result in [1], in assay [2], in [15], in assay [17], in assay [4] and in assay [6] was “inactive” in each case. For the same molecule, the Potency entry in assay [10], in assay [18], in [12] and in assay [14] was “inactive” throughout. The molecule was called inactive in assay [3], in assay [8] and in assay [13]. For the same molecule, the activation in [16] is 0.753%. Also, the Potency was 48.6 µM (active) in assay [7] and 21.7 µM (active) in assay [11].
Regarding `CC(=O)[C@H]1CC[C@H]2[C@@H]3CC[C@H]4C[C@H](O)CC[C@]4(C)[C@H]3C(=O)C[C@]12C`, the Potency entry in assay [2], in assay [19], in assay [15], in [17], in [4] and in [5] was “inactive” in each case. In addition, the Potency entry in assay [6], in assay [7], in [20], in assay [12] and in assay [14] was “inactive” throughout. The result in assay [3], in [8], in assay [9] and in [13] was inactive. Also, the activation in assay [16] was 8.45%.
Regarding `CCOC(=O)NC(=S)Nc1ccccc1NC(=S)NC(=O)OCC`, the Potency in [1] was 54.5 µM (active). The Potency result in assay [2], in assay [4], in assay [5], in [6], in [20] and in [10] was “inactive” each time. Also, the Potency entry in assay [11], in [18], in assay [12] and in assay [14] was “inactive” each time. Besides, the molecule was called inactive in [8], in assay [9] and in [13].
In the case of `CC(C)COP(=O)(OCC(C)C)OCC(C)C`, the Potency entry in [1], in [2], in assay [4], in [6], in [7] and in [20] was “inactive” in each case. Besides, the Potency result in assay [10], in assay [11], in assay [18], in assay [12] and in [14] was “inactive” each time. For the same molecule, the molecule was classed as inactive in assay [3], in assay [8], in assay [9] and in assay [13].
For `COCC(=O)N(c1c(C)cccc1C)N1CCOC1=O`, the Potency result in assay [1], in assay [2], in assay [4], in [5], in assay [6] and in assay [11] was “inactive” throughout. The Potency entry in assay [18], in assay [12] and in [14] was “inactive” throughout. Moreover, the result in [3], in [8] and in assay [13] was inactive.
Take `CCOC(=O)N(C)C(=O)CSP(=S)(OCC)OCC`: the Potency entry in assay [1], in assay [2], in assay [4], in [6], in [20] and in assay [10] was “inactive” in each case. Moreover, the Potency entry in [18] and in [12] was “inactive” each time. The molecule was classed as inactive in [3], in assay [8] and in [9]. Moreover, the Potency in assay [7] was 15.4 µM (active).
As to `COC(=O)c1c(C(F)F)nc(C(F)(F)F)c(C2=NCCS2)c1CC(C)C`, the Potency result in [2], in [19], in [15], in assay [17], in assay [4] and in assay [5] was “inactive” each time. Further, the Potency result in assay [6], in assay [7], in assay [20], in [10], in assay [11] and in [18] was “inactive” throughout. Also, the Potency result in assay [12] and in assay [14] was “inactive” throughout. Moreover, the molecule was classed as inactive in assay [3], in assay [8], in assay [9] and in assay [13]. Further, the activation in assay [16] was 0.436%.
